Cruzain inh noDet: qHTS Assay for Promiscuous and Specific Inhibitors of Cruzain (without detergent); Cruzipain (Trypanosoma cruzi), P25779; AID 1476, 2009; purified cruzain, Z-FR-AMC fluorescence, no detergent; 200,000 tested, 2.3% active; Potency, µM, inactives show max response, negative = inhibition, hits mostly inhibitors;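 further: plate controls were enzyme without inhibitor for no effect and buffer without enzyme for full effect; nearly all actives have a fitted effect of over 40% in size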
Target sequence (P25779 123-467 limits assumed): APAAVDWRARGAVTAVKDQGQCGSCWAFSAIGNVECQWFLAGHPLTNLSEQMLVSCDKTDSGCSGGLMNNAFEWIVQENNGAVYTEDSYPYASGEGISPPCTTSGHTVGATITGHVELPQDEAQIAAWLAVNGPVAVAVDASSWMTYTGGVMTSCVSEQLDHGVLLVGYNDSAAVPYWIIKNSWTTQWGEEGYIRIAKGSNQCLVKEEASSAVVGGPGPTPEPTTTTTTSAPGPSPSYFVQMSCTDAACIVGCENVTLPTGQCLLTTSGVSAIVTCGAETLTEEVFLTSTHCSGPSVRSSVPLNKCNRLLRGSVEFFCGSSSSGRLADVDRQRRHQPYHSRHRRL
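Purified cruzain at 1.5 nM, pre-incubated 15 min with compound at room temperature in 100 mM sodium acetate pH 5.5, 5 mM DTT, 0.00005% Triton X-100. Reaction started with 2 uM Z-FR-AMC; AMC fluorescence increase over 60 s gives rate.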
NS1 function inh: qHTS Assay for Inhibitors of Influenza NS1 Protein Function. Potency, µM (series often up to 46.1 µM), inactives show at the top dose activity, positive = more growth. 270,000 tested, 0.4% active; calls by dose curve; further: actives are rising curves; nearly all actives have a fitted effect of over 50% in size
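Recovery from NS1-induced slow growth read by OD600 in budding yeast switched to galactose assay medium (pH 6.0, -URA) at 1:100 dilution. Compound 23 nl per well; the matching strain lacking NS1 serves as control.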
Cruzain inh Det: qHTS Assay for Promiscuous and Specific Inhibitors of Cruzain (with detergent); Potency, µM, for the others: max response, negative = inhibition, actives largely listed as inhibitors; AID 1478, 2009; purified cruzain, Z-FR-AMC fluorescence, 0.01% Triton; 200,000 tested, 0.43% active; Cruzipain (Trypanosoma cruzi), P25779;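 further: plate controls were neutral wells for no effect and buffer without enzyme for full effect; nearly all actives have a fitted effect of over 40% in size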
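Steps: dispense cruzain (1.5 nM final) in acetate buffer pH 5.5 with DTT and 0.01% Triton X-100; pin-transfer compounds; incubate 15 min RT; add Z-FR-AMC (2 uM final); read fluorescence every 30 s, using the 60 s intensity change.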
Active calls of the source: *; u = inconclusive; x = no result given; ! = a repeat was not active. The full list was thinned out, with hits kept by preference. Unless noted, the call rests on the fitted dose curve; in most records, active means well fitted curve in the direction sought with a large enough effect; inconclusive means small, poorly fitted or top-dose-only effect, or another doubt; inactive means no such curve, though single readings can be large; an effect the other way counts as inactive or inconclusive. Potency means the concentration at half of the fitted maximal effect.

SMILES	Cruzain inh noDet	NS1 function inh	Cruzain inh Det
Ic1ccc2c(c1)N(c1ccccc1)c1cc(Nc3ccc4nc5ccc(I)cc5[n+](-c5ccccc5)c4c3)ccc1N2	3.16µM*	5.1%	-1.6%
Cc1ccc(-n2c(C)cc(/C=C3/C(=N)N4C(c5ccccc5)=CSC4=NC3=O)c2C)cc1	6.31µM*	10.9%	1.2%
CN1/C(=C\C(=S)NC(=O)c2ccc([N+](=O)[O-])cc2)C(C)(C)c2ccccc21	u	u	-10.5%
CCCCOc1ccc(N2C(=O)CC(N(O)c3ccccc3)C2=O)cc1 (stereo not drawn)	20µM*	3.8%	2.3%
Cc1cc(C)cc(NC(=O)Cn2nnc(-c3nc(-c4ccncc4)no3)c2N)c1	13.5%	x	-1.8%
O=C1OC(/C=C/c2ccccc2)=NC/1=C/C=C/c1ccccc1	u	15.0%	5.01µM*
CCCOc1ccccc1N/C(=N/c1nc(C)cc(C)n1)NC(=O)Nc1ccc(Cl)cc1	7.94µM*	7.9%	4.8%
O=C(Nc1ccc2c(c1)CCC2)c1ccc(F)cc1	1.7%	-6.6%	-3.4%
O=S(=O)(c1ccc(-c2csc(=Nc3ccc(F)cc3)n2CCCCCCO)cc1)N1CCCC1	u	x	-5.2%
Clc1ccccc1-c1cc(NCc2ccccc2)ncn1	2.8%	x	-12.0%
O=C(O)C1CCCN1S(=O)(=O)c1cccc2cccnc12 (stereo not drawn)	x	5.2%	x
Cn1c(N)c(C(=O)COC(=O)c2cc(-c3ccco3)nc3ccccc23)c(=O)n(Cc2ccccc2)c1=O	u	14.1µM*	u
CCc1ccc(/C=N/NC(=O)c2cc(C3CC3)nc3ccc(Br)cc23)s1	25.1µM*	9.5%	2.6%
CCOc1ccccc1CNC(=O)c1cccn1-c1nnc(N2CCCC2)s1	-9.3%	x	2.3%
COc1ccccc1-c1noc(-c2ccc(N3CCC(C)CC3)c([N+](=O)[O-])c2)n1	-7.9%	x	-2.7%
CN1CCN(c2nc(C#N)cc(-c3ccccc3)n2)CC1	u	10.5%	-22.4%
CC1=CC2=NC(=O)/C(=C\c3cccn3CCOc3ccc(C)c(C)c3)C(=N)N2O1	1.8%	-7.0%	-6.0%
COc1cc(/C(C)=N/NC(=S)NC(C)C)cc(OC)c1OC	-0.1%	-10.1%	-7.3%
O=C(CN1c2ccccc2Sc2ccccc21)NNC(=S)Nc1ccc(Cl)cc1	x	10.3%	x
Cc1cc(OCC(=O)N(Cc2ccc(N(C)C)cc2)CC2CCCO2)ccc1Cl (stereo not drawn)	24.7%	x	-3.2%
C[C@@H]1[C@H](C)CC[C@@]2(C(=O)O[C@H]3O[C@@H](CO[C@H]4O[C@@H](CO)[C@@H](O[C@H]5O[C@@H](C)[C@@H](O)[C@@H](O)[C@@H]5O)[C@@H](O)[C@@H]4O)[C@@H](O)[C@@H](O)[C@@H]3O)CC[C@]3(C)C(=CC[C@H]4[C@@]5(C)C[C@@H](O)[C@@H](O)[C@](C)(CO)[C@@H]5CC[C@@]43C)[C@@H]12	1.1%	x	-2.7%
O=c1c(-c2cc(F)cc(F)c2)nc2cncnc2n1Cc1ccccc1	-2.1%	x	-4.7%
CCCCn1c2ccc(F)cc2c2nnc(SCCN3CCOCC3)nc21	x	1.2%	x
COc1ccc(-n2c(=O)c3c4c(sc3n3c(SC(C)C)nnc23)COC(C(C)C)C4)cc1 (stereo not drawn)	1.2%	x	-1.6%
COc1ccccc1NC(=O)c1c(NC(=O)c2ccco2)sc2c1CCC(C(C)(C)C)C2 (stereo not drawn)	-6.4%	x	-1.3%
SMILES	Cruzain inh noDet	NS1 function inh	Cruzain inh Det
Cc1ccc(C)c2sc(NC(=O)c3nc4ccccc4s3)nc12	10µM*	19.0%	-1.2%
Cc1c(Cl)cccc1-c1ccc(CNCCSc2nnnn2-c2ccccc2)o1	7.94µM*	x	12.6µM*
Cc1csc(SCC(=O)Nc2cccc(S(=O)(=O)N3CCCC3)c2)n1	-1.6%	-2.0%	3.0%
CCn1c(CC(=O)Nc2ccc(C)c(Cl)c2)nnc1SCC(=O)Nc1nc(C)cs1	u	2.4%	8.9%
Cc1sc(NC(=S)NC(=O)c2cccs2)nc1-c1ccc(C(C)C)cc1	10µM*	8.3%	0.4%
N#CC(=C(/N)Sc1ccccc1N)/C(C#N)=C(/N)Sc1ccccc1N	u	x	-19.5%
Cc1ccc(C(NC(=O)/C=C\c2ccc3c(c2)OCO3)C(=O)Nc2ccc3c(c2)OCO3)cc1 (stereo not drawn)	31.6µM*	1.5%	-3.5%
COc1ccc(/C=C/C(=O)Nc2cc(C)nn2-c2nc3ccccc3n2Cc2cccc([N+](=O)[O-])c2)cc1	7.94µM*	5.7%	0.0%
CCOc1ccc(C(=O)Nc2nnc(SCc3cc(=O)c4cc(C)ccc4[nH]3)s2)cc1	-4.5%	x	2.9%
Cc1ccc2onc(CC(=O)N3CCN(c4ccccc4F)CC3)c2c1	u	x	-6.9%
CCOC(=O)c1ccc2c(c1)N(Cc1ccc(F)cc1Cl)C(=O)c1ccccc1S2(=O)=O	10µM*	x	1.5%
Cc1ccc(-c2csc(C3C(N)=NC(S)=C(C#N)C34CCCCC4)n2)cc1 (stereo not drawn)	15.8µM*	u	-9.3%
C=CCC(C)(O)CCc1ccccc1 (stereo not drawn)	-6.1%	x	3.6%
CC(=O)N[C@H](Cc1c[nH]c2ccccc12)C(N)=O	12.4%	x	1.6%
N#CCC(=N)N1CCN(c2cccc(Cl)c2)CC1	12.6µM*	4.9%	0.4%
Cc1ccc(NC(=O)c2c(C)oc3ncn(C)c(=O)c23)cc1F	-4.0%	x	-2.4%
COC(=O)c1ccc(CSc2nc3c([nH]c4ccccc43)c(=O)n2-c2cccc(Cl)c2)o1	7.6%	x	-1.8%
COc1ccc(S(=O)(=O)NCCS(=O)(=O)N2CCN(c3ccccc3)CC2)cc1OC	-5.9%	x	-2.3%
COCC(=O)N1CCC2(CC1)CCN(c1ccncc1)CC2	-1.4%	x	2.9%
O=c1cc(NCc2ccc3c(c2)OCO3)[nH]c(=O)n1-c1ccc(Cl)cc1	u	7.4%	4.6%
COc1ccccc1C(=O)N1CCCCC1CCN1CCOCC1 (stereo not drawn)	14.1%	x	1.4%
O=S(=O)(c1ccccc1)c1nnn2c1nc(NCc1ccc(F)cc1)c1sccc12	1.6%	x	1.2%
CCc1cc2c(N=Nc3c(O)[nH]c4ccccc34)ncnc2s1	-13.7%	13.3%	-1.5%
COc1ccccc1NC(=O)N1CCN(C(=O)Nc2ccccc2OC)CC1	x	-1.5%	x
C/C(=N\NC(N)=S)c1ccc(Cl)s1	0.251µM*	-43.3%	0.562µM*
SMILES	Cruzain inh noDet	NS1 function inh	Cruzain inh Det
O=c1c2ccccc2c2c(O)nc(-c3ccccc3)n2n1Cc1ccccc1	3.98µM*	3.3%	0.7%
O=c1[nH][nH]c(=S)c(=O)[nH]1	4.2%	0.4%	7.8%
Cc1ccc(S(=O)(=O)ON2C(=O)c3ccccc3C2=O)c(C)c1	15.8µM*	10.5%	12.6µM*
O=C(CNC(=O)c1ccco1)OC(C(=O)c1ccccc1)c1ccccc1 (stereo not drawn)	7.94µM*	-21.2%	6.31µM*
CCCCCn1c(CCNC(=O)c2cccs2)nc2ccccc21	12.6µM*	-49.6%	-21.8%
N=C(N)CCNC(=O)[C@@H]1CCC(N)=N1	6.8%	-1.0%	3.1%
Cc1sc(NC(=S)NC(=O)c2ccco2)c(C#N)c1C	x	-4.3%	x
CCC(C(=O)Nc1ccccc1C(=O)OC)n1nc(C)c2c(C)n(-c3ccc(C)cc3)nc2c1=O (stereo not drawn)	0.9%	x	-5.2%

Source: PubChem BioAssay
